Screen size: about 65,000 compounds; about 2,100 (3.2%) showed an effect of 50% or more. The median lay at about -52%. What follows is part of a selection rich in strong results, with near analogues and random picks from the rest.

This test relates to Plasmodium falciparum. The test is described as follows: Screen against P. falciparum Asexual Blood Stage (ABS), at 5uM. Conditions: tested at 5 uM. The format is functional, Dd2.
For the compound `Cc1cccc(CN2CCCC[C@H]3CN(c4ncccn4)C[C@H]32)c1`, the INHIBITION came to -35.2%. With `CN(Cc1cc(C2CC2)on1)C(=O)CN1CC(c2ccccc2)CC1=O` (stereo unspecified) the figure was -67.9%; with `O=C(N1CCCC1)N1C[C@@H]2CCNC[C@@H]21`, -67.9%. With `COc1ccc(CCN)cc1-c1ccc(O)cc1` the figure was 85.6%; with `Cc1nc(C2(NCC(=O)NC(=O)NCC(F)(F)F)CCCCC2)no1`, -29.3%; with `CCOc1cc(CNCCCn2ccnc2)cc(Cl)c1OCC`, 77.3%. To `CN(C)C(=O)CN1CC[C@@H]2O[C@@H](COCc3cccnc3)CC[C@@H]21` belongs -71.1%; to `Cc1nccn1CCN(C)c1nc(-c2ccc(Cl)cc2)nc2c1CNC2`, 70.5%. On to `Clc1ccccc1C1(c2ccnc(CC3CC3)n2)CCNCC1`, for which the INHIBITION was 87.8%. In the case of `CC(C)NC(=O)N1CCOC2(CCNCC2)C1`, the INHIBITION is listed as 16.9%. `O=C1CSC(c2ccc3c(c2)OCO3)c2cnn(C3CCCCC3)c2N1` (stereo unspecified): the INHIBITION was -33%. Turning to `Cc1cc(C2CCCN(CC(=O)Nc3nc4c(s3)CCC4)C2)n[nH]1` (stereo unspecified), the INHIBITION amounted to 86.9%. With `O=C1NC[C@H]2CN(Cc3nccs3)CCN12` the figure was -41.7%; with `COC[C@H]1CCC[C@]12CN(Cc1cccc(C)n1)CCO2`, -25.5%. As to `O[C@]12CCNC[C@H]1CN(c1nccc3ccccc13)CC2`, the INHIBITION is reported as -5.03%. With `N#Cc1cccc(CN2CCO[C@@H]3CNC[C@@H]32)c1` the figure was -52.7%; with `CCS(=O)(=O)NC[C@]12COC[C@H]1CN(Cc1ccccn1)C2`, -30.3%; with `CCN1CCCC1CN(CCN(C)C)S(=O)(=O)c1ccccc1C#N` (stereo unspecified), 79.6%. To `Cc1noc(C)c1CN1CC2(CCCCN2C)CC1=O` (stereo unspecified) belongs -15.4%; to `O=C1N(Cc2cccc(Cl)c2)CCC12CCCNC2` (stereo unspecified), 80.7%; to `COCCN1CCC2(COCc3c(C)nc(N(C)C)nc32)C1` (stereo unspecified), -49.6%. To `COCCN1CCO[C@@H]2CN(Cc3ccccn3)C[C@@H]2C1` belongs -86.9%; to `CCOC(=O)C1(Cc2ccccc2)CCCN(Cc2nccn2CC)C1` (stereo unspecified), 71.1%.

As for `Cc1nc(CNCc2c(C(C)C)nn(C)c2N2CCOCC2)cs1`, the INHIBITION was 71.7%. With `O=C1N(Cc2ccccn2)C[C@H]2CN(C3CCOCC3)CCN12` the figure was -92.3%; with `CCCS(=O)(=O)N1CCOC2(CCCN(Cc3ccccn3)C2)C1` (stereo unspecified), -21.2%; with `C1Cc2nc(CCNc3nc(C4CC4)nc4c3CCNCC4)sc2C1`, 78.5%. To `COc1ccc(CN2CCCC2)cc1Oc1ccc2c(c1)CC(CN)O2` (stereo unspecified) belongs 88.2%; to `CCCOc1ccccc1C(N)CC(C)C` (stereo unspecified), 75.1%; to `CCn1ccnc1CN1CCCC1C(=O)Nc1nccs1` (stereo unspecified), 85%.

As for `CCS(=O)(=O)N1CCc2c(COC)cncc2C1`, the INHIBITION is -61.4%. With `CCCn1nc(C)c(-c2cncn2CC2(N(C)C)CCC(C)CC2)c1C` (stereo unspecified) the figure was 70.3%. `FC1(F)CCNCC12CCN(c1cccnc1)C2` (stereo unspecified): the INHIBITION is given as 66.6%. In the case of `CC(C)CC(=O)N1CCC2(CC1)OCCO2`, the INHIBITION is on record as -80.4%. To `Cn1cc(CN2C[C@H]3CCC[C@@]3(COc3cccnc3)C2)cn1` belongs 17.2%; to `OCCN1CCN(Cc2cc3c(cc2Br)OCCO3)CC1`, 1.48%; to `CC(C)N1CCOC(c2ccnc(N(C)C)n2)C1` (stereo unspecified), -133%.

For the compound `COc1ccc(CN2CCNC(=O)CC2)cc1SC(F)(F)F`, the INHIBITION was 74.5%.

With `Cc1nn(-c2ccc(C(=O)O)cc2)c2c1C(c1ccsc1)SCC(=O)N2` (stereo unspecified), the INHIBITION is recorded as -82.6%. `c1cnc(NC[C@@H]2CCC[C@@H]3CN(Cc4cccnc4)C[C@@H]32)nc1`: the INHIBITION stood at 42.2%. Take `Cc1noc(C)c1CN1C[C@@H]2COC[C@@H](C(=O)N3CCCO3)[C@@H]2C1`: the INHIBITION is listed as -40.4%. To `O[C@@H]1C[C@H]2CN(Cc3ccsc3)[C@@H](Cc3ccccc3)CN2C1` belongs 71.6%; to `Cc1nc[nH]c1CN1CCCC12CCN(c1ccccn1)CC2`, -15.3%. To `Cc1nc(CN2CCCC(NCCc3ccccc3Cl)C2)no1` (stereo unspecified) belongs 82.3%. To `COc1ncccc1CN1C[C@@H]2COC[C@]2(COCC2CC2)C1` belongs 33.8%. Take `C[C@H]1C[C@@H]2CCN(Cc3nccs3)C[C@H]2O1`: the INHIBITION worked out at -9.59%.

Take `COc1cccc2c(=O)n(C3CCCNC3)cnc12` (stereo unspecified): the INHIBITION came to -35.5%. On to `CCS(=O)(=O)N1CCC2(C1)C(=O)N(C)CCN2Cc1ccncc1` (stereo unspecified), for which the INHIBITION is on record as -177%. To `Cn1nc(C2CC2)c2c1NC(=O)CC2c1cc(CN2CCCC2)cs1` (stereo unspecified) belongs 81.9%. With `O=C1CC2(CCNCC2)C(=O)N1c1cccc(F)c1` the figure was -155%. With `CN(C)C(=O)[C@H]1C[C@@H]2CCN(Cc3ccncc3)C[C@H]2O1` the figure was -59.7%; with `CO[C@H]1CN(CC2CCOCC2)[C@@H]2CCCO[C@H]12`, -48.2%.

Regarding `O=C(Cc1cccs1)N1C[C@@H]2OCCN(CC3CCCC3)[C@@H]2C1`, the INHIBITION is -96.4%. To `COCCO[C@@H]1C[C@H]2CN(C(=O)c3ccc(C)nc3)CCN2C1` belongs -15.2%; to `COc1cc(CN(CCCN(C)C)Cc2ccccn2)cc2c1OCO2`, 80.6%. With `c1cnc(N2CC[C@@H]3[C@@H]2CCN3Cc2cccs2)nc1` the figure was -56.7%; with `O=C(O)[C@]12CCCN(C3CCOC3)C[C@H]1CN(c1ncccn1)C2` (stereo partly specified), -128%.

Regarding `c1cc(COC[C@@]23CCC[C@@H]2CN(C2CCOCC2)C3)ccn1`, the INHIBITION is -24.5%. Consider `CCN1CCN(C)C(=O)C12CCN(C(=O)Cc1ccccn1)CC2`, for which the INHIBITION was -113%. To `CN(C)C(=O)c1ccc(-c2cccc3c2CCNC3)cc1` belongs -115%. Take `Cn1cccc1C(=O)N1CCN2C[C@H](Oc3cccnc3)C[C@H]2C1`: the INHIBITION is listed as 30.4%. With `COc1cccc([C@@H]2CCN(Cc3cccc(C)n3)C[C@H]2O)c1` the figure was -29.5%; with `COCCN1C[C@@H]2[C@@H](OC)CCN(Cc3cccc(C)n3)[C@@H]2C1`, -1.19%; with `CCNc1ccnc(CN2CCCC2C(=O)Nc2nccs2)c1` (stereo unspecified), 95.1%.

As for `Cc1noc(C)c1CN1C[C@@H]2C[C@H](C(=O)NCC3CC3)N(C)[C@@H]2C1`, the INHIBITION is -8.05%. With `Cc1cccc(CN2C[C@@H]3OCCN(S(=O)(=O)N(C)C)[C@@H]3C2)n1` the figure was -43.1%; with `Cc1cc(CN2C[C@@H]3COC[C@]3(CNC(=O)N3CCCC3)C2)no1`, -22.5%. On to `COCC1CC2(CCN(Cc3ccncc3)CC2)CN1C(C)C` (stereo unspecified), for which the INHIBITION is given as -68%.

Consider `CC(C)CN1CCCC1c1ccc(C(=O)Nc2cccnc2)s1` (stereo unspecified), for which the INHIBITION amounted to 87.5%. To `COCCO[C@H]1COCCN(C2CCN(C)CC2)C1` belongs -110%; to `CO[C@@H]1CCN(Cc2ccccn2)[C@@H]2CN(Cc3ccco3)C[C@@H]21`, 81.6%; to `O=C(CN1CCCC(c2ccn[nH]2)C1)Nc1nc2c(s1)CCC2` (stereo unspecified), 89.2%. In the case of `c1cc(CN2CCSC3(CCCCC3)C2)no1`, the INHIBITION is listed as -170%. To `CC1=N[C@@]2(CC[C@@H]3CN(CC(C)C)C[C@@H]32)C(=O)N1` belongs -40.1%. To `CCN1C[C@H]2[C@@H](C1)N(c1ncc(F)cn1)CC[C@H]2OC` belongs 35.7%; to `CCC(=O)NCC(=O)NC(Cc1ccccc1)c1sccc1C` (stereo unspecified), 85.5%. Regarding `CCn1ccnc1CN1CCCC(CO)(Cc2cccc(Cl)c2)C1` (stereo unspecified), the INHIBITION was 76.8%. With `O=C(CC[C@@H]1CCCN2CCCC[C@H]12)NCCc1cc(O)ncn1` the figure was -119%. With `Cc1cc(NC2CC3(CCN(Cc4csc(C)n4)C3)C2)ncn1` (stereo unspecified) the figure was -142%; with `CN1CCCC(CNS(=O)(=O)N2CCc3ccccc3C2)C1` (stereo unspecified), 77.4%; with `CCC(CN1CCOCC1)n1cncc1-c1ccc2c(c1)CCN2CC` (stereo unspecified), 94.5%. For the compound `NC(=O)CN1CCCN(C(=O)COc2cccc(F)c2)CC1`, the INHIBITION is -58.7%. To `CN(C)C(=O)CN1CCOCC2(C1)CN(c1ncccn1)CCO2` (stereo unspecified) belongs -97%; to `Cc1ccc(CC(=O)N2CCCN(Cc3nccn3C)CC2)cn1`, -72.4%.

On to `CC(=O)N1CC2(CCNCC2)c2cc(Cl)ccc21`, for which the INHIBITION came out at 3.4%.

Turning to `CC(C)N1CCC2(CCN(C(=O)c3cccnc3)CC2)C1`, the INHIBITION worked out at 5.83%. `O=C1CSC(c2ccc(O)cc2)c2sccc2N1` (stereo unspecified): the INHIBITION is listed as -74.5%. For `Cc1cnn(CCNCC(O)COc2c(Cl)cccc2Cl)c1` (stereo unspecified), the INHIBITION was 81.9%. To `COc1ncccc1CN1CCC2(CC1)COCCN2C` belongs -36%; to `Cc1cccc(OC(C)C(=O)NCC2(N(C)C)CCCC2)c1` (stereo unspecified), 81.4%; to `Cc1cc(C)c(CNc2ncnc3ccccc23)c(=O)[nH]1`, 14.5%.

As to `Cn1cc(CN2C[C@@H]3CCC[C@@H](OCc4cccnc4)[C@@H]3C2)cn1`, the INHIBITION was -74.7%.

`Cn1ccnc1C(O)(CCNCc1ccc(Cl)o1)C(F)(F)F` (stereo unspecified): the INHIBITION worked out at 71.1%. As to `CCN(CC)CCN(C)c1nc(-c2ccc(Cl)cc2)nc2c1CNC2`, the INHIBITION is recorded as 88.3%. To `CC(c1cn2ncsc2n1)n1cc2[nH]cccc-2c1=O` (stereo unspecified) belongs -131%. `O=C(c1ccncc1F)N1C[C@@H]2OCCN(CC3CC3)[C@@H]2C1`: the INHIBITION is given as -66.6%.

In the case of `COc1cccc(CNC(C)Cn2cccn2)c1OC` (stereo unspecified), the INHIBITION was -22.3%. With `CC(C)Oc1ncnc2c1CCN(Cc1ccc(F)cc1)CC2` the figure was 70.8%; with `COCCN(CC1CC1)c1nc(CCN)nc2sc(C)c(C)c12`, 77.5%; with `CN(C)C(=O)C1OC2(CCNCC2)c2ccccc21` (stereo unspecified), -73%. With `CCOCCCn1c(NC(=O)c2cc(C)on2)nc2ccccc21` the figure was 71.5%.

Source of the values: ChEMBL document CHEMBL4513216, “Probing the Open Global Health Chemical Diversity Library for Multistage-Active Starting Points for Next-Generation Antimalarials” (ACS Infect Dis, 2020).
